The structures appear in SMILES notation. For some of these results: Potency and affinity values are given separately.

These results are taken from ChEMBL document CHEMBL3988442, “University of Dundee, Small-Polar-MMV Screening Library” (2021).

Holding throughout (design): scale not given: direction of the effect not stated beside the values
For assay [1], the target named is Protein translocase subunit SecA (Escherichia coli (strain K12)) (UniProt P10408). Nature of the assay: Assay to Identify E. coli SecA ATPase Inhibitors. The assay is classed as functional. The conditions noted are these: 30 µM.
For assay [2], the target named is T1, Ubiquitin-activating enzyme e1, putative (Leishmania donovani (strain BPK282A1)) (UniProt E9BSI1).
T1 sequence (whole entry): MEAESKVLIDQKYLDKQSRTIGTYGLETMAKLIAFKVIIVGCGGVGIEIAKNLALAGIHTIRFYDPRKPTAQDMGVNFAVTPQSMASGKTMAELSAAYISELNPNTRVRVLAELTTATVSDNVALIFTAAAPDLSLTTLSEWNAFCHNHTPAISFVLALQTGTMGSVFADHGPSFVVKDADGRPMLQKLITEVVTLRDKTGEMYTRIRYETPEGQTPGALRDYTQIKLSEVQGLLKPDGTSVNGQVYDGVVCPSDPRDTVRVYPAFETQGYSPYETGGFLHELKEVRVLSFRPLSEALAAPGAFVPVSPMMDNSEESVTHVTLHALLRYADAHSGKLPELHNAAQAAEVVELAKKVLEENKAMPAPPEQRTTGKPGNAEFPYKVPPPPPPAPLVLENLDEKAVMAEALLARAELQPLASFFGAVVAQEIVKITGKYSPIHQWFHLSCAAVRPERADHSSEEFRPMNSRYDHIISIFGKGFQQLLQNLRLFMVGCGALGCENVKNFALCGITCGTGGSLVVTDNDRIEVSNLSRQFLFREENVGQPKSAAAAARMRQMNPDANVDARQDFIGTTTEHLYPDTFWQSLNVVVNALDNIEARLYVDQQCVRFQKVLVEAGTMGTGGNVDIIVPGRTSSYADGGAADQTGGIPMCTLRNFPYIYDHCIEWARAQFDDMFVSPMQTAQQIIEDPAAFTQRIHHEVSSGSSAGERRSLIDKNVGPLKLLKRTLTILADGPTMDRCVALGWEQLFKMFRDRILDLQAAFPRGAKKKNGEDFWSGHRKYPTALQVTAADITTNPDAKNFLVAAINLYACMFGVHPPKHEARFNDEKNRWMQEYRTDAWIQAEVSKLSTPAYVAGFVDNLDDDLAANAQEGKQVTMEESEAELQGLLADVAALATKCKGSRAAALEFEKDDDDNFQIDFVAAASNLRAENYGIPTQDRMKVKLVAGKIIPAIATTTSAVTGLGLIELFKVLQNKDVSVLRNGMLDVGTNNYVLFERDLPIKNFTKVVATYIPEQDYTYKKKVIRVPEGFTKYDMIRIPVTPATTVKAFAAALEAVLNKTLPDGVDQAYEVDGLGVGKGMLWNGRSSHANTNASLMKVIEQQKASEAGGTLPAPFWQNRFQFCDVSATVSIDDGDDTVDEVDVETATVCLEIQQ
Nature of the assay: Leishmania donovani Ubiquitin Activating Enzyme (LdE1). The conditions noted are these: 30 µM. It is filed as functional.

The target in assay [3] is AMP-activated protein kinase, AMPK (Homo sapiens) (UniProt P54646+O43741+P54619+Q9UGJ0+Q9Y478+Q13131+Q9UGI9). As to the kind of experiment: AMP-dependent Kinase enzyme assay. An in vitro enzyme assay that detects ADP turnover that is directly proportional to AMPK activity. This uses naive AMPK that is activated during the assay with MK-8722. The assay is classed as functional. The settings on record: 30 µM.

The target in assay [4] is Sialic acid-binding Ig-like lectin 9 (Homo sapiens) (UniProt Q9Y336). Nature of the assay: Hs-Siglec9 ALPHAscreen SOP 20170721. The conditions noted are these: 10 µM. For orientation: Bead proximity is the source of the signal in Alpha formats.
The test system of another assay is Trypanosoma cruzi. As to the kind of experiment: Trypanosoma cruzi phosphomannomutase and mannose-1-phosphate guanylyltransferase assay. The assay is classed as functional. The settings on record: 10 µM.
Assay [5] deals with T2, Arginase-2, mitochondrial (Homo sapiens) (UniProt P78540).
T2 sequence (whole entry): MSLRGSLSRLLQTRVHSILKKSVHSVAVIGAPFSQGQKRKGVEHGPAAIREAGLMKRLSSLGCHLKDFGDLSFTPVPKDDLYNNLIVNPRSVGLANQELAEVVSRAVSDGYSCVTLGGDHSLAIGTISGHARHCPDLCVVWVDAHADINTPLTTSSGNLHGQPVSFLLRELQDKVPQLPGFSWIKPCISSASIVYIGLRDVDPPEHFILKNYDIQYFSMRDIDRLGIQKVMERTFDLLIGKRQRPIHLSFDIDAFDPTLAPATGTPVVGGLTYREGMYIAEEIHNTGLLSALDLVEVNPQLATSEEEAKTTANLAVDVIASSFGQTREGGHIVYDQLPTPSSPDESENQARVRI
As to the kind of experiment: in vitro enzyme assay to detect the production of urea directly proportional to the activity of Arginase II. Note: in the data most compounds retested in dose-response had high values. It is filed as functional. The settings on record: 33.3 µM.

Assay [6] concerns the target T3, Proteasome subunit beta (Trypanosoma cruzi) (UniProt O96673).
T3 sequence (whole entry): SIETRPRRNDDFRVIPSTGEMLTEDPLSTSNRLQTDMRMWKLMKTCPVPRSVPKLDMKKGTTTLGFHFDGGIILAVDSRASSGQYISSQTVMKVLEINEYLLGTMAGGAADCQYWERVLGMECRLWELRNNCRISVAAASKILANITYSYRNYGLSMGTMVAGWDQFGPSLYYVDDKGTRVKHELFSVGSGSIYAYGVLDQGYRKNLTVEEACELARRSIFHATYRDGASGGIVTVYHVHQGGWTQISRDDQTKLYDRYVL
Nature of the assay: Trypanosoma cruzi proteasome chymotrypsin-like activity (TcProtChymo) assay. Note: in the data most compounds retested in dose-response had high values. It is filed as functional. The conditions noted are these: 9.37 µM.

The species named for the next assay is Homo sapiens. As to the kind of experiment: To identify inhibition of the IFN signalling (Jak-Stat) pathway via expression of an eGFP reporter gene under the control of an IFN-stimulated response element (ISRE) containing MxA promoter. It is filed as functional. The conditions noted are these: 30 µM. On the technique in general: A reporter such as luciferase makes a cellular process visible.

In assay [7] the target is T4, Tyrosyl-tRNA synthetase, putative (Trypanosoma cruzi (strain CL Brener)) (UniProt Q4DSP6).
T4 sequence (whole entry): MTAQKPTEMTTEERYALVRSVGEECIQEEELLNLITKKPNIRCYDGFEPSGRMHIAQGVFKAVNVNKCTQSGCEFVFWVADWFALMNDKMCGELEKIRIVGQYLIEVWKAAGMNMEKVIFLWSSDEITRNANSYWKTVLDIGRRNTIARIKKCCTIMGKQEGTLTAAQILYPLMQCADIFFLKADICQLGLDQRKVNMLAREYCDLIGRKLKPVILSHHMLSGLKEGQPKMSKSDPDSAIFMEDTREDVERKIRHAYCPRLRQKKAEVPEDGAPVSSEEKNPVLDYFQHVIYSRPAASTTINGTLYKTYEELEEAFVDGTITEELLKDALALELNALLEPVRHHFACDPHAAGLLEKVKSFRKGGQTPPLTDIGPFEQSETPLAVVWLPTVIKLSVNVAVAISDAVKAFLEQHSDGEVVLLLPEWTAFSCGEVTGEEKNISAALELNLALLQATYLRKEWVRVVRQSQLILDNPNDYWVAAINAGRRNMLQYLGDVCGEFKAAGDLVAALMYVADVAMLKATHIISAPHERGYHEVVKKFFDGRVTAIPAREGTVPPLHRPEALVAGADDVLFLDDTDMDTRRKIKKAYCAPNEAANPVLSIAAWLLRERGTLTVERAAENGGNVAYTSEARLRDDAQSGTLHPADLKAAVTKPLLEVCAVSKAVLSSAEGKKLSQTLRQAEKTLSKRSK
As to the kind of experiment: Trypanosoma cruzi tyrosyl tRNA synthetase (TcYRS) _High Tyrosine SOP. Note: in the data most compounds retested in dose-response had high values. The conditions noted are these: 30 µM. It is filed as functional.

Assay [8] concerns the target T4, Tyrosyl-tRNA synthetase, putative (Trypanosoma cruzi (strain CL Brener)). As to the kind of experiment: Trypanosoma cruzi tyrosyl tRNA synthetase (TcYRS) SOP. The assay is classed as functional. The conditions noted are these: 30 µM.
The target of assay [9] is Chromo domain-containing protein 1 (Saccharomyces cerevisiae (strain ATCC 204508 / S288c) (Baker's yeast)) (UniProt P32657). As to the kind of experiment: ScCHD-1 Enzyme Inhibition Assay. Note: in the data most compounds retested in dose-response had high values. The assay is classed as functional. The settings on record: 30 µM.
Chain of Chromo domain-containing protein 1 (Saccharomyces cerevisiae (strain ATCC 204508 / S288c) (Baker's yeast)) (P32657 whole entry, the tested form may be a part): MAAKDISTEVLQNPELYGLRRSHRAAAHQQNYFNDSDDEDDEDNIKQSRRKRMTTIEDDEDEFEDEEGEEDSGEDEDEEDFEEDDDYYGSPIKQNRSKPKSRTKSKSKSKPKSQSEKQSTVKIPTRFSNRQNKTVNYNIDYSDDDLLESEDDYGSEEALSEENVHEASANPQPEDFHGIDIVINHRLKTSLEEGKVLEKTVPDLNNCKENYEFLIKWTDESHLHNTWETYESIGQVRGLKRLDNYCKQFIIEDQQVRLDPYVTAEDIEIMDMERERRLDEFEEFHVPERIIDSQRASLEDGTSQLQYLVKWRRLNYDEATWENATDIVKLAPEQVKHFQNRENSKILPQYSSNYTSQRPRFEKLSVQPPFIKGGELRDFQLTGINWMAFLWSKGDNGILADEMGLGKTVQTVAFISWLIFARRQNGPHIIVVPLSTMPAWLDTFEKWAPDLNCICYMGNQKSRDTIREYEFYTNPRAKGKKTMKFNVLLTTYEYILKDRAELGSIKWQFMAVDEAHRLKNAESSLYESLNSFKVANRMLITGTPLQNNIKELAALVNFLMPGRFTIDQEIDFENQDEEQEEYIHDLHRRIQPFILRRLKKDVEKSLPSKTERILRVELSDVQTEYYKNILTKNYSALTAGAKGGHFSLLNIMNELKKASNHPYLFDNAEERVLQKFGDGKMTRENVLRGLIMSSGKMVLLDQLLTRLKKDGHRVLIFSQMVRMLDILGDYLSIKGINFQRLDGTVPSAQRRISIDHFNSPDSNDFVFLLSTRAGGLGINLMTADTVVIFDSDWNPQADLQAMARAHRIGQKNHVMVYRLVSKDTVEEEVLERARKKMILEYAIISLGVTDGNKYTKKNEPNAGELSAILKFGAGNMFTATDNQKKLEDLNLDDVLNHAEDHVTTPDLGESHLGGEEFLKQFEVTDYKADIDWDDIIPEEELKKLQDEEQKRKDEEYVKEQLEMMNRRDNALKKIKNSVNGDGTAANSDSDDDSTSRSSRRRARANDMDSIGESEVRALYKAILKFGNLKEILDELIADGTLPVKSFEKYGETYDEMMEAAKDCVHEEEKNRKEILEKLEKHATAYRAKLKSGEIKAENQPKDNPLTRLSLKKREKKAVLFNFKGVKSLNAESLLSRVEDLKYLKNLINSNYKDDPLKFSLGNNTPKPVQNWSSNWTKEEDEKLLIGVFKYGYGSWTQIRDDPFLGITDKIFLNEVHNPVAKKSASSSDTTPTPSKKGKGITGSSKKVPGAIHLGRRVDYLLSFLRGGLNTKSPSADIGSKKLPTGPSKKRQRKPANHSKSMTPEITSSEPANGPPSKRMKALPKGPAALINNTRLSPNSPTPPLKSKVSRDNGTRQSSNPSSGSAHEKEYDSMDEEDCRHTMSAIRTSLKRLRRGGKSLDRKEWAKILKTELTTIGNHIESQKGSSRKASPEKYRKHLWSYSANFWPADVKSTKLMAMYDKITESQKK

Chain of Protein translocase subunit SecA (Escherichia coli (strain K12)) (P10408 whole entry): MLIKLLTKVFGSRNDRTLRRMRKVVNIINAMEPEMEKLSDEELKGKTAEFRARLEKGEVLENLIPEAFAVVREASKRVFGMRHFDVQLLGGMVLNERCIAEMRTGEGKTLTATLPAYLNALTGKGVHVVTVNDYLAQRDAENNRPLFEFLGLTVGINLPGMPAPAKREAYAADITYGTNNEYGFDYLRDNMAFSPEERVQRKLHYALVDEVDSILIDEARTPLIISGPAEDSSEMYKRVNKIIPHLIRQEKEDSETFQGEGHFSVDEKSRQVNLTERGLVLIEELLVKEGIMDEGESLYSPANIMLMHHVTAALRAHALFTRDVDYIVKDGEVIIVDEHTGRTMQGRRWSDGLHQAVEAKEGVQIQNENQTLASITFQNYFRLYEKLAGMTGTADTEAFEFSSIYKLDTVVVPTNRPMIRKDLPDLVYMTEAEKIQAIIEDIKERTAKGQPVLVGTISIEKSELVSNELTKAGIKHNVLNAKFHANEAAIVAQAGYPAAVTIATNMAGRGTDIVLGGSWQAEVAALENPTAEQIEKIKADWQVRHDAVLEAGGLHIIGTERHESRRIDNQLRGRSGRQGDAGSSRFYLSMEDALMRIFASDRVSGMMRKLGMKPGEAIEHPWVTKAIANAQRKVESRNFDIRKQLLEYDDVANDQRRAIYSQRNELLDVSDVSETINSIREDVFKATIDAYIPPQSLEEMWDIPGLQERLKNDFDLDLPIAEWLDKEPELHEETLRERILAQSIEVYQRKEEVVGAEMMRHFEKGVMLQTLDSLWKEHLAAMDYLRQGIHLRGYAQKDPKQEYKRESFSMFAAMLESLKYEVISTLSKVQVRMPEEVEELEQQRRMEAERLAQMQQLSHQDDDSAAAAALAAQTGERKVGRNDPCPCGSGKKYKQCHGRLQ
Chain of Sialic acid-binding Ig-like lectin 9 (Homo sapiens) (Q9Y336 whole entry): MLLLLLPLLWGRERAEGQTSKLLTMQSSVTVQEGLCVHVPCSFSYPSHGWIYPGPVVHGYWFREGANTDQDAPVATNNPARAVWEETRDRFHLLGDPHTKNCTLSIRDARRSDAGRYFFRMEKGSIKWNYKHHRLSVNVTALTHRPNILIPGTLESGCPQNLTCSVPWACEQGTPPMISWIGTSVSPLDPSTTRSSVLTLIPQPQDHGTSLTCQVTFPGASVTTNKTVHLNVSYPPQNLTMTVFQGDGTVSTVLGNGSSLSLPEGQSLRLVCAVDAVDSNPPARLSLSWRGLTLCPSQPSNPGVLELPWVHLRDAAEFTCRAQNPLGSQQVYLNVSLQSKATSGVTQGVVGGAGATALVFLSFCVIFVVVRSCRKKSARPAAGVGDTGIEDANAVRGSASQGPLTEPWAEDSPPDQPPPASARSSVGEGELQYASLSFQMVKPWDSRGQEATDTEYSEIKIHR

With `COc1cccc(CN(C)C(=O)CN2CCN(CCO)CC2)c1`, the Percent Effect in assay [1] is -2.96%; in assay [2], 8%; in [3], -6.71%; in assay [4] it was 1.75%; with Trypanosoma cruzi, 0.292%; in assay [5] it was 3.12%. In addition, the Percent Effect is 24.6% in [6]; 14.1% in the assay listed under Homo sapiens; 9.29% in assay [7]; 16.1% in assay [8]; -7.41% in [9].

For `CN(Cc1nnc2n1CCC2)C(=O)Cc1ccc2c(c1)OCCO2`, the Percent Effect in assay [1] was -1.44%; in assay [2] it was 13.5%; in assay [3], -8.06%; in assay [4] it was -5.38%; in the assay with Trypanosoma cruzi, 4.25%; in assay [5], -5.21%. For the same compound, the Percent Effect is 13.7% in assay [6]; 10.6% in the assay filed under Homo sapiens; 4.43% in [7]; 18.5% in assay [8]; -8.36% in assay [9].

Regarding `COc1cccc(COCC(=O)N2CCCC(c3cc(C)[nH]n3)C2)c1` (stereo unspecified), the Percent Effect is -3.58% in [1]; 13.5% in [2]; -9.62% in [3]; 3.3% in assay [4]; -2.92% with Trypanosoma cruzi; -0.401% in assay [5]. Moreover, the Percent Effect in assay [6] was 2.7%; in the assay listed under Homo sapiens, 10.1%; in assay [7], 11.3%; in assay [8], 16.1%; in assay [9], -4.89%.

With `CN1CCN(Cc2cnc3n2CCN(Cc2cccs2)C3)CC1`, the Percent Effect in assay [1] was -1.16%; in assay [2], 21.6%; in assay [3], -2.7%; in [4], -1.5%; in the assay with Trypanosoma cruzi, 3.62%; in [5], 2.87%. In addition, the Percent Effect in assay [6] was 19.7%; in the assay filed under Homo sapiens, -1.05%; in [7], 4.32%; in assay [8], 20.5%; in assay [9] it was -0.68%.

On to `COc1cc(C(=O)N(C2CC2)C2CC(=O)NC2=O)ccc1C` (stereo unspecified), for which the Percent Effect in assay [1] is 0.67%; in [2] it was 12.7%; in assay [3], 4.42%; in assay [4], 4.45%; with Trypanosoma cruzi, -7.84%; in [5], 8.37%. The Percent Effect in assay [6] is 1.72%; in the assay filed under Homo sapiens, 24.4%; in assay [7], 4.43%; in [8], 11.4%; in assay [9], -4.59%.

With `Cc1cc(N(C)C)nc(C2(C)CCCN2C(=O)c2cnccn2)n1` (stereo unspecified), the Percent Effect in assay [1] is -2.86%; in [2], 8%; in assay [3] it was 5.28%; in [4], -5.27%; with Trypanosoma cruzi it was 7.48%; in [5] it was 2.1%. For the same compound, the Percent Effect in [6] is 11.4%; in the assay filed under Homo sapiens it was -1.62%; in assay [7], 1.06%; in assay [8], 8.97%; in [9] it was -2.81%.

Regarding `COC(=O)c1ccc(C(=O)NS(=O)(=O)c2cncc(Br)c2)cc1`, the Percent Effect was -4.86% in [1]; 0% in assay [2]; 0.578% in assay [3]; 3.83% in [4]; -2.9% in the assay with Trypanosoma cruzi; -0.952% in assay [5]. Besides, the Percent Effect in assay [6] was 15.7%; in the assay filed under Homo sapiens, 26.4%; in assay [7], -0.529%; in assay [8] it was 2.44%; in [9], -0.393%.

With `O=C(CN1CCCCC1Cn1cncn1)NCCc1ccc(F)cc1` (stereo unspecified), the Percent Effect in assay [1] is -0.868%; in [2], 15.2%; in [3], -4.02%; in assay [4], -10.5%; in the assay with Trypanosoma cruzi it was -6.89%; in assay [5], -2.28%. Also, the Percent Effect was 8.27% in assay [6]; 37.4% in the assay filed under Homo sapiens; 8.37% in assay [7]; 11.4% in assay [8]; -9.46% in assay [9].

`O=C(CCCc1ncc(-c2ccccc2)o1)N1CCN(CCO)CC1`: the Percent Effect in assay [1] is -2.7%; in assay [2], 20.2%; in assay [3] it was 6.12%; in assay [4], -6.16%; in the assay with Trypanosoma cruzi, -1.04%; in assay [5] it was 3.04%. The Percent Effect in [6] was 14.2%; in the assay listed under Homo sapiens it was 6.15%; in [7] it was 4.43%; in [8] it was 13.9%; in [9] it was -3.58%.

With `O=C(CC1CC1)NCc1cn2c(n1)CN(C(=O)c1cccnc1)CC2`, the Percent Effect in [1] was -2.41%; in [2], 8%; in assay [3], 8.62%; in [4], 2.88%; in the assay on Trypanosoma cruzi it was -7.28%; in assay [5], 1.17%. Also, the Percent Effect in assay [6] is 2.73%; in the assay filed under Homo sapiens it was 9.61%; in assay [7] it was 0%; in assay [8], 8.97%; in assay [9], 3.52%.

For the compound `CCN1CCN(C(=O)CCc2c(C)noc2Cl)CC1`, the Percent Effect was -4.13% in assay [1]; 10.5% in [2]; -2.91% in [3]; -3.24% in [4]; -9.24% in the assay on Trypanosoma cruzi; 4.32% in [5]. The Percent Effect in assay [6] was 5.16%; in the assay filed under Homo sapiens, -6.25%; in assay [7] it was 3.45%; in [8], 6.17%; in assay [9] it was -1.51%.
